Records with an inconclusive call do not appear. The source made the active and inactive calls. Unless noted, calls come from the whole dose curve; as a rule, active = well fitted curve in the direction sought with a large enough effect in the repeat runs; inconclusive = weak or mixed curves; inactive = no such curve, though single readings can be large; an effect the other way counts as inactive or inconclusive.
Columns and labels:
[1] = qHTS assay for small molecule agonists of the p53 signaling pathway (AID 651631; calls by dose curve; note: nearly all actives have a fitted effect of over 15% in size)
Method in brief: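 Testing took place in human colorectal HCT-116 cells with stable p53RE-driven beta-lactamase. After 16 h of compound exposure at 37 °C, a FRET substrate was added and fluorescence recorded 2 h later.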

[2] = qHTS assay for small molecules that induce genotoxicity in human embryonic kidney cells expressing luciferase-tagged ATAD5 (AID 651632); note: nearly all actives have a fitted effect of over 15% in size
Method in brief: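 Test compounds were delivered by pin tool onto HEK293T reporter cells (2,000/well) expressing ATAD5 fused to luciferase. After 16 hr at 37C, 5% CO2, Amplite was added for 30 min at room temperature and luminescence was measured.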

[3] = qHTS assay for small molecule agonists of the p53 signaling pathway - cell viability (AID 651633; calls by dose curve; note: series mostly up to about 83 µM; nearly all actives have a fitted effect of over 30% in size)
Method in brief: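 p53RE-bla cells, seeded at 4,000 per well and rested 5 h at 37 C/5% CO2, received compounds in DMSO for 16 h at 37 C. CellTiter-Glo was then added, and luminescence was read after 30 min at room temperature to gauge cytotoxicity.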

[4] = qHTS assay for small molecules that induce genotoxicity in human embryonic kidney cells expressing luciferase-tagged ATAD5 - cell viability (AID 651634; calls by dose curve; note: nearly all actives have a fitted effect of over 25% in size)
Method in brief: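 Quantitative high-throughput format. HEK293T cells expressing ATAD5 fused to luciferase were plated at 2,000 cells/well and treated 15.5 hr with compound versus DMSO. Viability was determined by fluorescent live-cell protease substrate, 30 min at 37C.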

[5] = qHTS assay for small molecule disruptors of the mitochondrial membrane potential - cell viability (AID 720634; calls by dose curve;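 note: human HepG2 liver cancer cells; series mostly up to about 83 µM; nearly all actives have a fitted effect of over 20% in size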)
Method in brief: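 Same-well counter-screen: following the MMP dye addition, CellTiter-Glo was added to 1 hr compound-treated HepG2 cells and luminescence read after 30 min at room temperature.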

[6] = qHTS assay to test for compound auto fluorescence at 590 nm (red) in HepG2 cells (AID 720674)
Method in brief: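 Intrinsic compound fluorescence in the red window (Ex/Em 540/590 nm) is measured in attached HepG2 cells exposed for 1 hr, DMSO vehicle as baseline, benchmarked to Rose Bengal sodium.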

[7] = qHTS assay to test for compound auto fluorescence at 535 nm (green) in HepG2 cells (AID 720675)
[8] = qHTS assay to test for compound auto fluorescence at 460 nm (blue) in HEK293 cells (AID 720678)
Method in brief: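 Measured: blue fluorescence (Ex 405/Em 460 nm) of compound-treated HEK293 cells, incubated overnight at 37C with 5% CO2 and scaled to triamterene equivalents.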

[9] = qHTS assay to test for compound auto fluorescence at 590 nm (red) in HEK293 cells (AID 720679)
Method in brief: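 Using HEK293 cells at 2,000 per well, the screen added 23 nL of each compound after cell attachment and incubated overnight (37C, 5% CO2). The plate reader then captured red-label fluorescence, Ex/Em 540/590nm.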

[10] = qHTS assay to test for compound auto fluorescence at 535 nm (green) in HEK293 cells (AID 720680)
[11] = qHTS assay to test for compound auto fluorescence at 460 nm (blue) in HEK293 cell free culture (AID 720681)
Method in brief: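 Test compounds were pinned into cell-free culture medium (DMEM with 10% FBS) and fluorescence was read directly at Ex/Em 405/460 nm. Signals were expressed as fluorescence equivalents of triamterene, with DMSO vehicle as control.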

[12] = qHTS assay to test for compound auto fluorescence at 535 nm (green) in HEK293 cell free culture (AID 720682)
Method in brief: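 DMEM + 10% FBS, cell-free; cpd or DMSO pinned in; Ex485/Em535 read; output as fluorescein-equivalent signal.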

[13] = qHTS assay to test for compound auto fluorescence at 590 nm (red) in HEK293 cell free culture (AID 720683)
Method in brief: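 Tox21 10K library compounds were pinned into cell-free DMEM with 10% FBS and fluorescence was read at excitation 540 nm. Activity is expressed as Rose Bengal sodium equivalency.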

[14] = qHTS assay to test for compound auto fluorescence at 590 nm (red) in HepG2 cell free culture (AID 720684)
Method in brief: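 Ex 540 / Em 590 nm read of compound in cell-free MEM (10% FBS). Rose Bengal sodium reference.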

[15] = qHTS assay to test for compound auto fluorescence at 460 nm (blue) in HepG2 cell free culture (AID 720685)
Method in brief: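 Cell-free plates of MEM plus 10% FBS received 23 nL compound or DMSO vehicle; blue-channel (405/460 nm) intensity scored against triamterene as reference fluorophore.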

[16] = qHTS assay to test for compound auto fluorescence at 535 nm (green) in HepG2 cell free culture (AID 720686)
[17] = qHTS assay to test for compound auto fluorescence at 460 nm (blue) in HepG2 cells (AID 720687)
Method in brief: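 Cells (2,000/well in MEM with 10% FBS) attached overnight at 37 C, then were exposed to compound or DMSO for 1 hr at 37 C, 5% CO2. Fluorescence read at Ex/Em 405/460 nm, expressed as triamterene-equivalent signal.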

[18] = qHTS assay to identify small molecule antagonists of the glucocorticoid receptor (GR) signaling pathway - cell viability counter screen (AID 720693); note: nearly all actives have a fitted effect of over 55% in size
[19] = qHTS assay for identifying genotoxic compounds that show differential cytotoxicity against isogenic chicken DT40 cell lines with known DNA damage response pathways - wild type cell line (AID 743012); note: nearly all actives have a fitted effect of over 60% in size
Method in brief: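 300 wt DT40 cells/well; cpd (DMSO) pintool-transferred after ~0.5 h at 37 C/5% CO2; 40 h incubation; CellTiter-Glo added, 30 min RT; luminescence read.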

[20] = qHTS assay for identifying genotoxic compounds that show differential cytotoxicity against isogenic chicken DT40 cell lines with known DNA damage response pathways - Rev3 mutant cell line (AID 743014); note: nearly all actives have a fitted effect of over 55% in size
[21] = qHTS assay for identifying genotoxic compounds that show differential cytotoxicity against isogenic chicken DT40 cell lines with known DNA damage response pathways - Rad54/Ku70 mutant cell line (AID 743015); note: nearly all actives have a fitted effect of over 60% in size
[22] = qHTS assay to identify small molecule antagonists of the androgen receptor (AR) signaling pathway - cell viability counter screen (AID 743033; note: nearly all actives have a fitted effect of over 45% in size)
[23] = qHTS assay to identify small molecule antagonists of the androgen receptor (AR) signaling pathway using the MDA cell line - cell viability counter screen (AID 743041; note: nearly all actives have a fitted effect of over 45% in size)
Method in brief: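 In this qHTS counter assay, fluorescence intensity after CellTiter-Fluor addition indicated viability of MDA-kb2 AR-luc cells given compounds and R1881 for 16 h at 37C.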

[24] = qHTS assay to identify small molecule antagonists of the thyroid receptor (TR) signaling pathway - cell viability counter screen (AID 743064); note: nearly all actives have a fitted effect of over 50% in size
Method in brief: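 Viability of T3-stimulated (1 nM final) GH3.TRE-Luc cells is measured by CellTiter-Fluor fluorescence after 23.5 h compound exposure at 37 °C plus 30 min reagent incubation.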

[25] = qHTS assay to identify small molecule antagonists of the thyroid receptor (TR) signaling pathway (AID 743065); note: series mostly up to about 70 µM; nearly all actives have a fitted effect of over 55% in size
Method in brief: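 GH3.TRE-Luc rat pituitary cells carrying two TR response elements driving luciferase were plated for 4 h, given compound plus 1 nM T3 (final), and incubated 23.5 h at 37 C. ONE-Glo luminescence measured reporter inhibition; CellTiter-Fluor fluorescence tracked cytotoxicity.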

[26] = test system: thyroid hormone receptor (rat, GH3 cells); test: qHTS assay to identify small molecule agonists of the thyroid receptor (TR) signaling pathway (AID 743066; calls by dose curve)
[27] = target: Estrogen receptor (Homo sapiens) (UniProt P03372); test: qHTS assay to identify small molecule antagonists of the estrogen receptor alpha (ER-alpha) signaling pathway (AID 743069; active = well fitted curve in the direction sought with a large enough effect in the signal ratio in the repeat runs, not every such curve was filed as active; the % refers to the signal ratio)
Chain of Estrogen receptor (Homo sapiens) (P03372 whole entry, looked up): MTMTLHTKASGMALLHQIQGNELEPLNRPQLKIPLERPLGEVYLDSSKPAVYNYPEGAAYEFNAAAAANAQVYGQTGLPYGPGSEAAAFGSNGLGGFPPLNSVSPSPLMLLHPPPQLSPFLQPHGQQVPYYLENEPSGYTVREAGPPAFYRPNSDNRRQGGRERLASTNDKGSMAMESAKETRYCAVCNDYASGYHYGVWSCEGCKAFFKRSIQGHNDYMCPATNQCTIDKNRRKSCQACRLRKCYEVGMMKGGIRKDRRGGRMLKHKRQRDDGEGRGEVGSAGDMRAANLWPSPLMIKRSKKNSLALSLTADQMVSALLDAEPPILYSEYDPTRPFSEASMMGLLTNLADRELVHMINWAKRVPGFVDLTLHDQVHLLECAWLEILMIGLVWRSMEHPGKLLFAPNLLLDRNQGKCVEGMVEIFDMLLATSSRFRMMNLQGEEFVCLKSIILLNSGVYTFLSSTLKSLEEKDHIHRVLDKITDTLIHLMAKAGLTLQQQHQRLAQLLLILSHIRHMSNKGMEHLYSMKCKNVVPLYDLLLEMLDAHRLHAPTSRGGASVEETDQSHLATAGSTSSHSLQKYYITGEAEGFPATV
Method in brief: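 A 17beta-estradiol challenge was applied right after compound transfer to ER-alpha-UAS-bla HEK293 cells previously kept in charcoal-stripped serum. Plates stood 18 hr at 37C and 5% CO2; fluorescence was read following 2 hr FRET substrate loading at room temperature.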

[28] = target: Estrogen receptor (Homo sapiens) (UniProt P03372); test: qHTS assay to identify small molecule agonists of the estrogen receptor alpha (ER-alpha) signaling pathway (AID 743075; calls by dose curve;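 note: HEK293 GripTite cells with ER-alpha and UAS-driven beta-lactamase reporter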)
[29] = target: Estrogen receptor (Homo sapiens) (UniProt P03372); test: qHTS assay to identify small molecule agonists of the estrogen receptor alpha (ER-alpha) signaling pathway using the BG1 cell line (AID 743079); note: nearly all actives have a fitted effect of over 20% in size
[30] = qHTS assay to identify small molecule antagonists of the estrogen receptor alpha (ER-alpha) signaling pathway using the BG1 cell line (AID 743080; calls by dose curve;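 note: BG1 cells stimulated with 17beta-estradiol alongside compound; series mostly up to about 70 µM; nearly all actives have a fitted effect of over 25% in size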)
Method in brief: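 Quantitative HTS on the Tox21 10K library: BG1 cells with endogenous ER-alpha and ERE-luciferase reporter, 17beta-estradiol stimulation, 21.5 h compound exposure, luminescence endpoint with parallel fluorescence cytotoxicity counter-read.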

Aromatase (Homo sapiens) = Aromatase (Homo sapiens) (UniProt P11511); test: qHTS assay to identify aromatase inhibitors (AID 743083); note: series mostly up to about 70 µM; nearly all actives have a fitted effect of over 55% in size
Chain of Aromatase (Homo sapiens) (P11511 whole entry, looked up): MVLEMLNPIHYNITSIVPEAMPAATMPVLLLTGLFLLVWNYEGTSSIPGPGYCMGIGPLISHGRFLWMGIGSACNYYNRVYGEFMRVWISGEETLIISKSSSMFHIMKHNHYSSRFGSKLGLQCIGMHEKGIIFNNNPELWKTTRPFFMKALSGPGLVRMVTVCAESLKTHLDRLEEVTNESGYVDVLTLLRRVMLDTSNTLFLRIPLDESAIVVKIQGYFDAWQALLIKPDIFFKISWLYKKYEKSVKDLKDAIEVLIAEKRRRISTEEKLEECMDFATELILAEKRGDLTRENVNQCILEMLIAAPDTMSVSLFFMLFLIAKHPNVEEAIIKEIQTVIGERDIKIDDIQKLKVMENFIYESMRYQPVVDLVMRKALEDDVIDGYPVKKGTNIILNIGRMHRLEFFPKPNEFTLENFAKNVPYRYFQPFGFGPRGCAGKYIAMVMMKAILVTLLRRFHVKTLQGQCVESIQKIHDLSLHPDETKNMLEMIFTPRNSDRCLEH

[31] = qHTS assay to identify aromatase inhibitors - cell viability counter screen (AID 743084)
[32] = qHTS assay to identify small molecule that activate the aryl hydrocarbon receptor (AhR) signaling pathway - cell viability counter screen (AID 743086);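 note: HepG2 liver cells carrying the AhR DRE luciferase reporter; series mostly up to about 70 µM; nearly all actives have a fitted effect of over 45% in size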
Method in brief: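 HepG2-AhR-luc (HG2L7.5c1) cells, 4000/well, were preincubated 5 h at 37C, exposed to compound in qHTS format for 24 hr at 37C, then given CellTiter-Fluor for 30 min; viability was read as fluorescence in the reporter wells.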

[33] = target: Peroxisome proliferator-activated receptor gamma (Homo sapiens) (UniProt P37231); test: qHTS assay to identify small molecule agonists of the peroxisome proliferator-activated receptor gamma (PPARg) signaling pathway (AID 743094; active = well fitted activation curve with a large enough effect in the signal ratio in the repeat runs, not every such curve was filed as active; the % refers to the signal ratio)
Chain of Peroxisome proliferator-activated receptor gamma (Homo sapiens) (P37231 whole entry, looked up): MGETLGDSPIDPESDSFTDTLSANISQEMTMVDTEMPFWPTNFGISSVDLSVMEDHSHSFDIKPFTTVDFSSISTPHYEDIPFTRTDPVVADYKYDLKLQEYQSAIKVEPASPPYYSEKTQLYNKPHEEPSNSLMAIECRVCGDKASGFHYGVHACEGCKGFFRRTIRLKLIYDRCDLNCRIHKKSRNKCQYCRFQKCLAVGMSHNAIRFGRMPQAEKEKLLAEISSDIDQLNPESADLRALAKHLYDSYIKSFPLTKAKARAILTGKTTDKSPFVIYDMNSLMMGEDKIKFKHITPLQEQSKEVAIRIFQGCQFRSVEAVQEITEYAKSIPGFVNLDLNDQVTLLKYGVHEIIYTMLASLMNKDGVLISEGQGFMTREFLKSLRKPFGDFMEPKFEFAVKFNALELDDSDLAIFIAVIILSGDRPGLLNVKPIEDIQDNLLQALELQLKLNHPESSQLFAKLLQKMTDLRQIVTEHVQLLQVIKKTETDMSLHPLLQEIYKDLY
Method in brief: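 Cell-based bla reporter, HEK293H background, PPARg-driven UAS. Pre-incubation 5 h, 37C, 5% CO2. Compound 17 h, 37C. Substrate 1 h RT; fluorescence.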

[34] = qHTS assay to identify small molecule antagonists of the estrogen receptor alpha (ER-alpha) signaling pathway using the BG1 cell line - cell viability counter screen (AID 743081);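 note: compound given together with 17beta-estradiol as the ER stimulus; series mostly up to about 70 µM; nearly all actives have a fitted effect of over 45% in size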
[35] = target: Acetylcholinesterase (Homo sapiens) (UniProt P22303); test: Acetylcholinesterase (AChE) small molecule antagonists: enzyme-based qHTS assay with human liver microsomes (AID 1347399; calls by dose curve; note: nearly all actives have a fitted effect of over 60% in size); conditions: Potency: qHTS inhibition; outcome: qHTS inhibition
Chain of Acetylcholinesterase (Homo sapiens) (P22303 whole entry, looked up): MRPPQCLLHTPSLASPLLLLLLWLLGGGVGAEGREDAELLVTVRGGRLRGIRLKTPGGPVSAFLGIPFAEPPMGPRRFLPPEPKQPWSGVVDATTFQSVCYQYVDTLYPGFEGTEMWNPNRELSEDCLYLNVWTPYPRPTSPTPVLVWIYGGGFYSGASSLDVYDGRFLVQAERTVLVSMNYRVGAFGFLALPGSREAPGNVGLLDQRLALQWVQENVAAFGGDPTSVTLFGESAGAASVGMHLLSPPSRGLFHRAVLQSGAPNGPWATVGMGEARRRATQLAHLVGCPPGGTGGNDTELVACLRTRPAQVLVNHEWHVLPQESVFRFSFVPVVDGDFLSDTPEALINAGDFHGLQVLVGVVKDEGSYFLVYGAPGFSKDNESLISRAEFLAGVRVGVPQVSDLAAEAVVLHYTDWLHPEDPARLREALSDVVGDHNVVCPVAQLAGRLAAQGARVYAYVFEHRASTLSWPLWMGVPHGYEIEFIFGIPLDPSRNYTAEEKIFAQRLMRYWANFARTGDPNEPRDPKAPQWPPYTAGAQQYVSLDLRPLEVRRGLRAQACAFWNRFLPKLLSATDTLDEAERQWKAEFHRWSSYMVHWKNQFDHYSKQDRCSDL
Method in brief: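 Recombinant human AChE (50 mU/mL in the enzyme mix) and human liver microsomes (0.25 mg/mL final) were preincubated with compound and NADPH (0.25 mg/mL final) for 30 min at 37 C. Acetylthiocholine/DTNB was then added; thiocholine was read colorimetrically after 10 min at room temperature.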

[36] = qHTS assay for small molecule disruptors of the mitochondrial membrane potential (AID 720635)
Method in brief: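 HepG2 cells (2,000/well) attached overnight at 37C, then took compound for 1 hr at 37C, 5% CO2. Mito-MPS dye was added for 30 min; fluorescence was read at 490/535 nm (monomers) and 540/590 nm (aggregates).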

[37] = target: Glucocorticoid receptor (Homo sapiens) (UniProt P04150); test: qHTS assay to identify small molecule agonists of the glucocorticoid receptor (GR) signaling pathway (AID 720691; active = well fitted activation curve with a large enough effect in the signal ratio in the repeat runs, not every such curve was filed as active; the % refers to the signal ratio)
Chain of Glucocorticoid receptor (Homo sapiens) (P04150 whole entry, looked up): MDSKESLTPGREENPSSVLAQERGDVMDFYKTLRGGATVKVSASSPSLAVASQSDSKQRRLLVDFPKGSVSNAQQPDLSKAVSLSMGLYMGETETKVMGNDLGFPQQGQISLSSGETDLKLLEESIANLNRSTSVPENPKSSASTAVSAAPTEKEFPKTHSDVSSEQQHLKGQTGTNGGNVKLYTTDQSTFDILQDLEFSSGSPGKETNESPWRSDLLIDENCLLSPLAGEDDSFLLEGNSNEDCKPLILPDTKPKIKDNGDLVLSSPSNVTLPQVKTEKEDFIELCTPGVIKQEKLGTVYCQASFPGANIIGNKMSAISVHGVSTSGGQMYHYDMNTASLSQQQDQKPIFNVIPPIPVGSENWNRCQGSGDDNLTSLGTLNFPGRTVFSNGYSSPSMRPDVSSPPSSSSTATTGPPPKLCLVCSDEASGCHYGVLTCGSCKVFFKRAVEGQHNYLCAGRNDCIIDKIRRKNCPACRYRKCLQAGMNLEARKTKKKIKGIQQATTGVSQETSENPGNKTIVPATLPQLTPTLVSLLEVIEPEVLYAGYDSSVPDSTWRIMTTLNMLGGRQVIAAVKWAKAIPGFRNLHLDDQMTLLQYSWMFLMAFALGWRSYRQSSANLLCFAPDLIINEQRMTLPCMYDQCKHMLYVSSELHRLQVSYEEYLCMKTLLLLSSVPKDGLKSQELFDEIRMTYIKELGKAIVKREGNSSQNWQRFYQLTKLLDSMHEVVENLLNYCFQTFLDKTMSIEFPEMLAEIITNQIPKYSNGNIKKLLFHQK
Method in brief: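 A HeLa cervical cancer line expressing GR and a glucocorticoid response element-driven beta-lactamase gene is treated with compounds for 18 h; LiveBLAzer B/G FRET substrate is then applied and fluorescence read.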

Measured: Potency

Clc1ccc([C@@H]2C[C@H]3CC[C@@H]2N3)cn1
inactive: [1] | [2] | [3] | [4] | [5] | [6] | [7] | [8] | [9] | [10] | [11] | [12] | [13] | [14] | [15] | [16] | [17] | [18] | [19] | [20] | [21] | [22] | [23] | [24] | [25] | [26] | [27] | [28] | [29] | [30] | Aromatase (Homo sapiens) | [31] | [32] | [33]

O=C(O)c1ccccc1[O-].O=C(O)c1ccccc1[O-].[Zn+2]
inactive: [4] | [12] | [18] | [19] | [20] | [21] | [22] | [23] | [24] | [26] | [34] | [32]

N=C1N=C(N)c2cc3ccccc3cc21
inactive: [35]

O=[N+]([O-])c1cccc(S(=O)(=O)NCCNS(=O)(=O)c2cccc([N+](=O)[O-])c2)c1
inactive: [35]

CN1CCN=C(c2ccccc2)c2cc(Cl)ccc21
inactive: [2] | [3] | [4] | [5] | [36] | [6] | [7] | [8] | [9] | [10] | [11] | [12] | [13] | [14] | [15] | [16] | [17] | [37] | [18] | [22] | [23] | [24] | [25] | [26] | [34] | Aromatase (Homo sapiens) | [31] | [32] | [33]

— PubChem BioAssay (Tox21)
